# Results reported in PubChem BioAssay (NCATS).
# Records with an inconclusive call do not appear. A number with no mark means an inactive call. Active and inactive are the calls of the source. Calls come from the whole dose curve; as a rule, active = well fitted inhibition curve with a large enough effect in the repeat runs; inconclusive = weak or mixed curves; inactive = no such curve, though single readings can be large or run the other way.
# Target: Cytochrome P450 2C9 (Homo sapiens) (UniProt P11712)
# Assay: Cytochrome P450 family 2 subfamily C member 9 (CYP2C9) small molecule antagonists: luciferase biochemical (cell-free) qHTS assay (AID 1645842); note: nearly all actives have a fitted effect of over 55% in size
# Settings: P450-Glo CYP2C9 enzyme assay, luciferin luminescence; series mostly up to 57.4 µM; activity change, negative = inhibition: at the top concentration
# In short: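 P450-Glo CYP2C9 system: proluciferin substrate with enzyme in mix containing 0.4% BSA, 10 min at room temperature, then NADPH regeneration solution added and incubated 1 h at 37C. Detection reagent stopped reaction; luminescence read after 20 min as RLU.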
# % is set by controls: 0 for no effect and ±100 for the full control effect; potency is the fitted concentration of half-maximal effect.
# Cytochrome P450 2C9 (Homo sapiens), sequence (P11712 whole entry, looked up): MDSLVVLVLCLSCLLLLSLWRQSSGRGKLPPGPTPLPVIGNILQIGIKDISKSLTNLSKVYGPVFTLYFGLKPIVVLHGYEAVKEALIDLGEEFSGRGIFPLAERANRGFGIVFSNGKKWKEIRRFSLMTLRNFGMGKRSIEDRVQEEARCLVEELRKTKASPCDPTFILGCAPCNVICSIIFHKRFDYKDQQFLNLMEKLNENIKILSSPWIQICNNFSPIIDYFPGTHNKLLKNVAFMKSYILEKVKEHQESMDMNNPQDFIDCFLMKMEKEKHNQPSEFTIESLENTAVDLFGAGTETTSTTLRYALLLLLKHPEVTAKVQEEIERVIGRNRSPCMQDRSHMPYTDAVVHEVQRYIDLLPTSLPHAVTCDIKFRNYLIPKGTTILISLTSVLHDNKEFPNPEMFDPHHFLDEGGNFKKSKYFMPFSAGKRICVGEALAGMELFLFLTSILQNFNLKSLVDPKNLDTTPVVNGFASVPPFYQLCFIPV
Structure (SMILES),Potency,"activity change, negative = inhibition"
CCOc1ccc(-c2nn3ncccc3c2-c2ccc(S(C)(=O)=O)cc2)cc1,4.77 µM (active),
CN1CCc2cc(Cl)c(O)cc2[C@@H](c2cccc3c2OCC3)C1,,5.15%
O=C(NC/C=C/CN1CCN(c2cccc(Cl)c2Cl)CC1)c1ccc(-c2ccccn2)cc1,10.7 µM (active),
CCCNCCOc1ccc(NC(=O)c2c[nH]c3c2C(=O)CCC3)cc1F,,-2.29%
Cc1onc(-c2c(Cl)cccc2Cl)c1CC(=O)NCc1ccc(OCC(F)(F)F)nc1,2.39 µM (active),
Oc1ccccc1-c1cc(-c2ccccc2F)[nH]n1,13.5 µM (active),
CCCSc1nc(NC2CC2c2ccc(F)c(F)c2)c2nnn(C3CC(OCCO)C(O)C3O)c2n1 (stereo not given),3.79 µM (active),
CC(C)[C@@](O)(c1ccc2cc(OC(F)F)c(OC(F)F)cc2c1)c1cn[nH]n1,1.07 µM (active),
CC[C@@H](C)[C@H](N)C(=O)N1Cc2ccccc2C1,,-21.8%
Cc1ccc(COC(=O)N2CC[C@@H](CNc3ncccn3)[C@@H](F)C2)cc1,13.5 µM (active),
